Drawing on ChEMBL document CHEMBL3988442, “University of Dundee, Small-Polar-MMV Screening Library” (2021), this text covers Percent Effect for 40 compounds.

The test addresses T1, Aspartate--tRNA(Asp/Asn) ligase (Mycobacterium tuberculosis (strain ATCC 25618 / H37Rv)) (UniProt P9WFW3).
T1 sequence (whole entry): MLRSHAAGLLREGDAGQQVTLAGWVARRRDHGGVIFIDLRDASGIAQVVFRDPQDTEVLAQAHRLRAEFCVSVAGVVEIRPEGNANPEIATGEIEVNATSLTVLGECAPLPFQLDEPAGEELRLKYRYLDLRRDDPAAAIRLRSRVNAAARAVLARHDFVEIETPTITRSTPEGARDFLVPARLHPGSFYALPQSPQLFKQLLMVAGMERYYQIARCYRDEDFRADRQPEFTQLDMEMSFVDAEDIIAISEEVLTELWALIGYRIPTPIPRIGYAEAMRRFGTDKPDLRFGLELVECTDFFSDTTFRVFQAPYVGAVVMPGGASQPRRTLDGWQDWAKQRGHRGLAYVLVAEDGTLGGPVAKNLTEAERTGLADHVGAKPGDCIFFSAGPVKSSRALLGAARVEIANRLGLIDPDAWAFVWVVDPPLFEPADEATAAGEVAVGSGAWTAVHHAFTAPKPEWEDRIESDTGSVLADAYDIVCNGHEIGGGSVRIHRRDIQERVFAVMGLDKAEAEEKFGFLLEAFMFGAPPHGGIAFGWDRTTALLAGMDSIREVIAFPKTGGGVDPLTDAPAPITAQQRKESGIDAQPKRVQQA
Put plainly: Assay for Asp RNA synthetase-1 from Mycobacterium tuberculosis. It is filed as functional. On the set-up: scale not given: in the data most compounds retested in dose-response had high values. The conditions noted are these: 30 µM.
`Cc1cccc(CN2CC3(CCNCC3)OCC2=O)n1`: the Percent Effect stood at 5.56%.
For `CCOCC1CN(S(C)(=O)=O)Cc2cnn(C)c21` (stereo not given), the Percent Effect was -0.204%.
Take `NC(=O)C1(c2cnccn2)CCCN1Cc1cc2ccccc2o1` (stereo not given): the Percent Effect came to 3.17%.
As for `Cc1nn(C)c(C)c1CC(=O)N1CCC(Nc2cccnn2)CC1`, the figure is -1.68%.
Consider `CS(=O)(=O)NCC1CCCN(Cc2ccc(F)c3cccnc23)C1` (stereo not given), for which the Percent Effect is 5.29%.
In the case of `Cc1ncoc1C(=O)N1CCn2c(COCC3CC3)cnc2C1C` (stereo not given), the Percent Effect was determined as 7.95%.
In the case of `CCC(=O)N1CCc2[nH]cnc2C12CCN(C(=O)CCS(C)(=O)=O)CC2` it was -0.836%; in that of `Cn1ccc(NC(=O)Cc2cccc(F)c2)n1`, 3.36%.
As for `CNc1cncc(C2CCCN(S(C)(=O)=O)C2)n1` (stereo not given), the figure is 5.76%; as for `Cc1nc2ccccn2c1CN(Cc1cccnc1)CC1CCCO1` (stereo not given), 8.51%.
As for `CCOC(C)c1nc(CN2CCN(c3nccc(C)n3)CC2)cs1` (stereo not given), the figure is -0.859%; as for `COC[C@H]1CCC[C@]12CN(C(=O)NCc1ccccc1)CCO2`, -3.75%.
For `O=C(NCC(=O)N1CCCCC1)c1ccc(Cl)cc1I`, the Percent Effect came to 0.257%.
As for `Cc1nc(N2CCCC2)ncc1-c1cc(O)nc(N2CCCC2)n1`, the figure is -6.71%.
In the case of `O=C1N(c2ccccc2)Cc2nc(=O)[nH]n21`, the Percent Effect was -0.29%.
In the case of `Cc1cccc(C(=O)NCc2ccc(N3CCCCC3)nc2)n1` it was 2.43%; in that of `O=C(Cn1cccnc1=O)NC(Cc1cccs1)c1ccccn1` (stereo not given), -0.372%; in that of `CC(=O)Nc1nc(C(=O)NC(C)c2ccc(F)cc2)cs1` (stereo not given), -3.46%.
As for `Cc1ccccc1CN1CCC2(COCc3cnc(N(C)C)nc32)C1` (stereo not given), the figure is -3.4%.
In the case of `COc1cccc2c1OCC(C(=O)NC1CCN(S(C)(=O)=O)CC1)C2` (stereo not given) it was -3.65%; in that of `COCCc1noc(CN2CCCC(Cn3nc(C)nc3C)C2)n1` (stereo not given), 12.8%; in that of `Cc1ccc2c(n1)N(C)CCN(C(=O)C1CC1)C2`, 9.78%.
`CCc1nnc(CN2CCN(C(=O)c3ccccn3)CC2)o1`: the Percent Effect was -0.577%.
As for `CCN(C(=O)CCCOc1ccccc1F)c1ccncc1`, the Percent Effect was -2.34%.
As for `CN(Cc1ccc(Cl)c(Cl)c1)C(=O)CNC(N)=O`, the figure is 0.719%; as for `CN(Cc1nnc(C2CC2)n1C)C1CCN(Cc2ccon2)C1` (stereo not given), 12.3%; as for `Cn1nc2c(cc1=O)CN(Cc1nnc(C3CC3)o1)CC2`, 47.1%.
For `Cn1ccc(CN2CCC(COC3CCCC3)CC2)cc1=O`, the Percent Effect is -0.509%.
Turning to `CCOC(=O)N1CCN(c2nc(NCCCO)c3ccccc3n2)CC1`, the Percent Effect worked out at 1.68%.
In the case of `Cc1cnn(CC2CN(CCN3CCCC3=O)CCO2)c1` (stereo not given) it was -4.53%.
Take `COCc1cccc(C(=O)N2CCCCC2c2nccs2)c1` (stereo not given): the Percent Effect is -3.8%.
In the case of `CCCNC(=O)c1cc2c(nc1O)CCC(C)C2` (stereo not given) it was -2.53%; in that of `c1ccc(-n2ccc(CN3CCCC3Cn3cccn3)n2)cc1` (stereo not given), 4.81%; in that of `Cc1nc(C)n(CC2CCCN2Cc2nc(N)c3ccccc3n2)n1` (stereo not given), -1.84%.
In the case of `O=C(CN1CCOC(Cn2cccn2)C1)Nc1nccs1` (stereo not given) it was -4.87%; in that of `CC(C)OCc1ncn2c1CN(Cc1ccc(F)cc1)CCC2`, -1.67%.
As for `Cn1cnc2c1CCN(Cc1nc(COc3ccc(F)cc3)no1)C2`, the Percent Effect was 2.19%.
Take `Cc1cc(C)n(CC2CN(Cc3cscn3)CCO2)n1` (stereo not given): the Percent Effect is -1.81%.
In the case of `CN1CCC/C1=N\S(=O)(=O)c1ccc(NC(=O)c2cccs2)cc1`, the Percent Effect is -0.972%.
As for `CN(CCc1ccccc1)C1CCCN(Cc2nccn2C)C1` (stereo not given), the Percent Effect is 0.357%.
